The record followed here is PubChem BioAssay (NCI).

Some test systems named below: NCI-H23 lung; NCI-H226 lung; NCI-H322M lung; HOP-62 NSCLC; NCI-H460 lung; HOP-92 NSCLC; NCI-H522 lung; A549/ATCC NSCLC; 786-0 renal; COLO 205 colon; DU-145 prostate; K-562 leukemia; MALME-3M melanoma; MDA-MB-231 breast; RXF 393 renal; SF-268 CNS; SF-295 CNS; SF-539 CNS; UACC-257 melanoma; M14 melanoma.
Assay in all cases: NCI-60 one-dose screen, 48 h (100 = growth as untreated, 0 = no growth, -100 = all killed)
Holding throughout (conditions): 10 µM

SMILES strings stand for the structures. Compounds without any hit were thinned out: in the full panel of roughly 83,000, 20% have a hit.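 Interpretation: 100, growth as untreated; towards 0, rising growth inhibition; 0, no net growth; 0 to -100, cell death. Compounds scoring below 10 were considered active.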 Unmarked numbers belong to inactive results. Calls of active or inactive are those of the source.

Take `COC1=CC(=O)c2nc(Cl)ccc2C1=O`: the growth is -15.2% (active) in the assay on NCI-H23 lung; 26.6% in the assay with NCI-H226 lung; 106% in the assay with NCI-H322M lung; 89.4% in the assay with HOP-62 NSCLC; 115% with NCI-H460 lung; -18.4% (active) with HOP-92 NSCLC. Further, the growth was -51.2% (active) with NCI-H522 lung; 98.3% in the assay on A549/ATCC NSCLC; 72.4% with 786-0 renal; 102% in the assay on COLO 205 colon; 63% in the assay on DU-145 prostate; 0.0099% (active) in the assay on K-562 leukemia. In addition, the growth in the assay with MALME-3M melanoma was 130%; in the assay on MDA-MB-231 breast, -25.5% (active); in the assay with RXF 393 renal, -53.9% (active); in the assay with SF-268 CNS, 63.6%; in the assay on SF-295 CNS, 115%; in the assay with SF-539 CNS it was 88.3%. The growth is -30.9% (active) in the assay with UACC-257 melanoma and -5.38% (active) in the assay with M14 melanoma.

Consider `Cc1cc(NC(=O)CSCC(=O)O)no1`, for which the growth was 102% with NCI-H23 lung; 110% in the assay on NCI-H226 lung; 96.7% in the assay on NCI-H322M lung; 96.3% with HOP-62 NSCLC; 110% in the assay with NCI-H460 lung; 107% in the assay with HOP-92 NSCLC. Besides, the growth with NCI-H522 lung was 101%; in the assay on A549/ATCC NSCLC it was 97.2%; in the assay on 786-0 renal it was 103%; with COLO 205 colon, 110%; in the assay with DU-145 prostate it was 112%; in the assay with K-562 leukemia it was 117%. The growth was 96.8% in the assay with MALME-3M melanoma; 103% in the assay with RXF 393 renal; 114% with SF-268 CNS; 94.2% in the assay with SF-295 CNS; 96.4% in the assay with SF-539 CNS; 95.4% in the assay with UACC-257 melanoma. In the assay with M14 melanoma, the growth was 99.6%.

As to `CCN1C(=O)/C(=C/C=C/N(C)c2ccccc2)SC1=S`, the growth was 92.9% in the assay on NCI-H23 lung; 66.4% in the assay with NCI-H226 lung; 94.6% with NCI-H322M lung; 36.2% with HOP-62 NSCLC; 94.7% in the assay on NCI-H460 lung; 103% with HOP-92 NSCLC. Also, the growth with NCI-H522 lung was 60.9%; in the assay on A549/ATCC NSCLC, 82.8%; in the assay with 786-0 renal it was 79.8%; with COLO 205 colon, 104%; in the assay with DU-145 prostate, 88.8%; with K-562 leukemia, 79.1%. Further, the growth in the assay on MALME-3M melanoma is 86.4%; with MDA-MB-231 breast, 94.2%; in the assay with RXF 393 renal, 90.3%; in the assay on SF-268 CNS, 65.7%; in the assay on SF-295 CNS, 54.8%; in the assay on SF-539 CNS, 92.3%. Also, the growth was 97.7% in the assay on UACC-257 melanoma and 101% with M14 melanoma.

For the molecule `Cc1cc(N)ccc1-c1ccc(N)cc1C`, the growth with NCI-H23 lung is 92.8%; in the assay with NCI-H226 lung it was 102%; in the assay with NCI-H322M lung, 104%; in the assay with HOP-62 NSCLC, 89.9%; in the assay on NCI-H460 lung, 104%; with HOP-92 NSCLC, 47.6%. The growth is 96.9% with NCI-H522 lung; 92.8% in the assay on A549/ATCC NSCLC; 101% with 786-0 renal; 103% in the assay on COLO 205 colon; 110% with DU-145 prostate; 106% in the assay with K-562 leukemia. The growth in the assay with MALME-3M melanoma is 120%; with MDA-MB-231 breast it was 106%; in the assay with RXF 393 renal, 108%; in the assay with SF-268 CNS, 103%; in the assay on SF-295 CNS, 99.2%; in the assay with SF-539 CNS it was 93.8%. The growth with UACC-257 melanoma is 80.7%; in the assay with M14 melanoma it was 94.7%.

In the case of `N#CCc1ccc([N+](=O)[O-])cc1`, the growth is 98.5% in the assay on NCI-H23 lung; 98.2% in the assay on NCI-H226 lung; 99.1% in the assay with NCI-H322M lung; 90.7% with HOP-62 NSCLC; 102% in the assay on NCI-H460 lung; 92.7% in the assay on HOP-92 NSCLC. Moreover, the growth is 101% in the assay on NCI-H522 lung; 96.6% in the assay on A549/ATCC NSCLC; 106% in the assay with 786-0 renal; 105% in the assay on COLO 205 colon; 113% in the assay with DU-145 prostate; 114% in the assay on K-562 leukemia. Moreover, the growth with MALME-3M melanoma was 148%; in the assay with MDA-MB-231 breast, 100%; in the assay with RXF 393 renal, 113%; in the assay with SF-268 CNS, 106%; in the assay on SF-295 CNS, 95.3%; in the assay on SF-539 CNS, 101%. In addition, the growth with UACC-257 melanoma is 74%; with M14 melanoma it was 101%.

Turning to `COc1ccccc1NC(=O)C1=C(C)NC(C)=C(C(=O)Nc2ccccc2OC)C1c1cccc([N+](=O)[O-])c1`, the growth is 76.6% in the assay on NCI-H23 lung; 74.7% in the assay on NCI-H226 lung; 91.2% with NCI-H322M lung; 68.5% in the assay with HOP-62 NSCLC; 67.5% in the assay with NCI-H460 lung; 56.8% in the assay on HOP-92 NSCLC. Besides, the growth with NCI-H522 lung was 72.4%; with A549/ATCC NSCLC, 67%; with 786-0 renal it was 84.6%; with COLO 205 colon it was 89.3%; in the assay with DU-145 prostate it was 84.1%; in the assay on K-562 leukemia it was 57.3%. Moreover, the growth in the assay on MALME-3M melanoma is 84.7%; in the assay with RXF 393 renal, 79.2%; in the assay on SF-268 CNS it was 67%; with SF-295 CNS it was 49.5%; in the assay on SF-539 CNS, 75.2%; in the assay on UACC-257 melanoma, 92.3%. Moreover, the growth in the assay on M14 melanoma is 76.5%.

As for `CCN(CC)C(=O)/C=C(/C)c1ccccc1`, the growth with NCI-H23 lung was 96.5%; in the assay on NCI-H226 lung it was 97.2%; with NCI-H322M lung it was 106%; in the assay with HOP-62 NSCLC it was 109%; in the assay on NCI-H460 lung, 104%; with HOP-92 NSCLC, 80.2%. The growth is 107% with NCI-H522 lung; 113% in the assay on A549/ATCC NSCLC; 101% in the assay on 786-0 renal; 106% in the assay on COLO 205 colon; 117% in the assay with DU-145 prostate; 107% in the assay on K-562 leukemia. The growth in the assay with MALME-3M melanoma is 111%; with MDA-MB-231 breast it was 108%; in the assay with RXF 393 renal it was 96.7%; in the assay on SF-268 CNS it was 104%; in the assay with SF-295 CNS, 100%; in the assay on SF-539 CNS it was 107%. Also, the growth is 110% with UACC-257 melanoma and 104% in the assay on M14 melanoma.

As to `CCOc1ccc(/C=C/C(=O)c2ccccc2)cc1`, the growth was 106% with NCI-H23 lung; 114% in the assay on NCI-H226 lung; 132% with NCI-H322M lung; 102% in the assay on HOP-62 NSCLC; 103% in the assay on NCI-H460 lung; 82.6% in the assay with HOP-92 NSCLC. The growth in the assay with NCI-H522 lung was 76.9%; with A549/ATCC NSCLC, 97.5%; with 786-0 renal it was 89.8%; in the assay on COLO 205 colon it was 116%; in the assay on DU-145 prostate, 95.1%; in the assay with K-562 leukemia, 71.5%. For the same molecule, the growth with MALME-3M melanoma was 108%; in the assay on MDA-MB-231 breast, 114%; in the assay with RXF 393 renal it was 53.4%; in the assay on SF-268 CNS, 85.6%; with SF-295 CNS, 111%; with SF-539 CNS, 105%. The values for the growth in the assay on UACC-257 melanoma and in the assay with M14 melanoma were 97.7% and 99.7%, respectively.
